# Screening data deposited in PubChem by Broad Institute.
# BL2 CD40 inh: CD40 pathway inhibition in BL2 cells; BL2 NF-kB luciferase reporter, CD40L-induced, 4 h; inhibition, % at 10 µM; 83,000 compounds, 0.94% hits; AID 1053188;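 active = mean inhibition of at least 50% with a set share of replicates also reaching that level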;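 also: 0% = neutral control wells and 100% = IKK inhibitor VII at 50 µM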
# Starred values were filed as active, the others as inactive; i = inactive; [ ] = dose if it differs, or a comment. This is one part of a sample in which hits are shown more often than they occur.
SMILES,BL2 CD40 inh
Cc1ccccc1S(=O)(=O)N[C@@H]1CC[C@@H](CCNS(=O)(=O)c2cccc(F)c2)O[C@@H]1CO,-8
Cc1cc(C)nc(NC(N)=NCCc2ccccc2)n1,16
CO[C@@H]1CN(C)C(=O)c2cc(NC(=O)NC3CCCCC3)ccc2OC[C@@H](C)N(C)C[C@H]1C,-6
COc1ccc(S(=O)(=O)NCC(=O)N(CC(=O)NC(C)(C)C)Cc2cccs2)cc1,6
CS(=O)(=O)N1Cc2cc(C(=O)O)nc(-c3cccc(-c4ccccc4F)c3)c2[C@H]1CCO,1[25 µM]
COc1ccc(NC(=O)N2[C@@H]3CNC[C@H]2C3c2ccc(-c3ccc(C)cc3)cc2)cc1 (stereo partly drawn),-20[25 µM]
CC(C)NC(=O)N(C)C[C@@H]1Oc2ccc(N)cc2C(=O)N(C)C[C@H]1C,3
COc1ccc(CCNC(=O)c2cccc(S(=O)(=O)N3CCCC3)c2)cc1,5
COCCNC(=O)[C@@H]1[C@@H](CO)[C@@H]2Cn3c(cccc3=O)[C@@H]2N1Cc1ccccc1OC,-9[25 µM]
CCN1CC(=O)N2[C@@H](CO)[C@H](c3ccc(Br)cc3)[C@@H]2C1,7[25 µM]
C[C@@H]1C[C@H]2[C@@H]3CCC4=CC(=O)C=C[C@]4(C)[C@@]3(F)[C@@H](O)C[C@]2(C)[C@@]1(O)C(=O)COP(=O)(O)O,51*
O=C(CN1C(=O)c2ccccc2S1(=O)=O)Nc1ncc(Cl)cc1Cl,56*
O=C(C[C@@H]1C[C@H]2c3cc(NC(=O)NC4CCCC4)ccc3O[C@H]2[C@H](CO)O1)NCc1ccccc1,17
O=C(/C=C/c1cccc([N+](=O)[O-])c1)OCC(=O)c1ccccc1,-5
C[C@@H]1CN([C@@H](C)CO)C(=O)c2c(c3ccccc3n2C)-c2ccccc2CO[C@H]1CN(C)Cc1ccc2c(c1)OCO2,10[25 µM]
O=C(NC1CCCC1)[C@@H]1[C@@H](CO)[C@@H]2Cn3c(ccc(C4=CCCCC4)c3=O)[C@H]1N2CC1CC1,3[25 µM]
O=S(=O)(c1ccccc1)N1CC2(C1)[C@H](c1ccccc1)[C@H](CO)N2CCC(F)(F)F,7[25 µM]
O=C(NCC[C@H]1CC[C@@H](NC(=O)c2ccccc2F)[C@H](CO)O1)c1cnccn1,-1[25 µM]
O=C(Nc1ccccc1)N1CCCCN2[C@H](CO)[C@H](c3ccc(C#Cc4ccccc4)cc3)[C@H]2C1,35
CSc1nc2c([nH]1)c(=S)n(C)c(=O)n2C,74*
CCN(Cc1ccccc1)S(=O)(=O)c1ccc(C(=O)N(CCCN(C)C)c2nc3cc(OC)ccc3s2)cc1,52*
O=C(Nc1cccc(Cl)c1)N1[C@@H]2CNC[C@H]1C2c1ccc(/C=C/c2ccccc2)cc1 (stereo partly drawn),7[25 µM]
COc1ccc2c3c([nH]c2c1)[C@H](CO)NCC31CCN(C(=O)Nc2ccccc2F)CC1,8[25 µM]
Oc1ccc(/C(Cc2ccc3ccccc3n2)=N\Nc2ccccc2)c(O)c1,-39
COCCNC(=O)[C@H]1[C@H](CO)[C@H]2Cn3c(ccc(-c4ccccc4OC)c3=O)[C@H]2N1C(=O)C1CCC1,-13[25 µM]
SMILES,BL2 CD40 inh
COc1ccc(/C=C\c2nc(=O)c3ccccc3o2)cc1,46*
COc1ccc(C#Cc2cccc(-c3nc(C(=O)N4CCN(Cc5ccccc5)CC4)cc4c3[C@H](CCO)N(S(=O)C(C)(C)C)C4)c2)cc1OC (stereo partly drawn),-15[25 µM]
Cc1ccccc1S(=O)(=O)N1[C@H](C#N)[C@H](c2ccc(C#CC3CCCC3)cc2)[C@@H]1CO,-8
N#Cc1ccc(-c2ccc3c(c2)[C@H]2[C@H](CCN2C(=O)C2CCC2)[C@@H](CO)N3)cc1,47
CC(=O)[C@H]1CCC2C3CC=C4C[C@@H](O)CC[C@]4(C)C3CC[C@@]21C (stereo partly drawn),4
O=S(=O)(Nc1cccnc1)c1ccc2c(c1)OCCO2,3
COc1cccc(S(=O)(=O)N(C)C[C@H]2OCc3ccccc3-c3c(n(C)c4ccccc34)C(=O)N([C@@H](C)CO)C[C@@H]2C)c1,59*[25 µM]
O=C1NC2c3c(I)sc(I)c3C(=O)C2O1 (stereo not drawn),101*
COc1ccc2c3c([nH]c2c1)[C@@H](CO)N(Cc1ccccn1)CC31CCN(C(C)=O)CC1,-10[25 µM]
O=S(=O)(c1cccc2cnccc12)N1CCCNCC1,-6[25 µM]
CCCNC(=O)N1[C@H](C#N)[C@H](c2ccccc2-c2ccc(OC)cc2)[C@@H]1CO,4[25 µM]
C[C@H]1CN([C@@H](C)CO)C(=O)c2ccccc2-c2ccccc2CO[C@@H]1CN(C)Cc1ccccc1C(F)(F)F,66*[25 µM]
COc1ccc(C(=O)NCCN(C)C)c2nc3ccccc3cc12,i
C[C@@H]1CN([C@H](C)CO)C(=O)c2c(c3ccccc3n2C)-c2ccccc2CO[C@H]1CN(C)Cc1cccc(C(F)(F)F)c1,76*[25 µM]
COc1ccc(C(=O)Nc2ccc(C(=O)c3ccccc3)cc2)cc1,-3
Cc1ccc(S(=O)(=O)N2CCC(N3CCC(C)CC3)CC2)cc1,6
COc1ccc(S(=O)(=O)Nc2ccc3c(c2)C(=O)N([C@H](C)CO)C[C@H](C)[C@H](CN(C)Cc2ccc(C(F)(F)F)cc2)OCCCC[C@H](C)O3)cc1,37[25 µM]
CCCC(=O)O[C@]1(C(=O)CCl)[C@@H](C)C[C@H]2[C@@H]3CCC4=CC(=O)C=C[C@]4(C)[C@@]3(F)C(=O)C[C@@]21C,42
C[C@@H]1CN([C@@H](C)CO)C(=O)c2cc(NC(=O)CCCN(C)C)ccc2O[C@@H](C)CCCCO[C@H]1CN(C)Cc1ccncc1,-3
CCC(=O)N1CC2(C1)[C@@H](c1ccc(-c3ccc(F)cc3)cc1)[C@H](CO)N2C(C)=O,-11[25 µM]
Cc1ccc(S(=O)(=O)N(C)C[C@@H]2OCCCC[C@@H](C)Oc3ccc(NC(=O)c4ccncc4)cc3C(=O)N([C@@H](C)CO)C[C@@H]2C)cc1,10[25 µM]
O=C1N[C@H](c2ccccc2)COCc2cn(nn2)CC[C@H](Cc2ccc(C(F)(F)F)cc2)C(=O)N[C@H](c2ccccc2)COCc2cn(nn2)CC[C@@H]1Cc1ccc(C(F)(F)F)cc1,6
CSc1nnc(CNC(=O)C23CC4CC(CC(C4)C2)C3)n1Cc1ccccc1,8
O=C(C1CCOCC1)N1CC(=O)N2[C@H](CO)[C@@H](c3ccc(C#CCc4ccccc4)cc3)[C@@H]2C1,12[25 µM]
CCCC(=O)NNC(=O)CCC(=O)Nc1ccccc1Cl,9
SMILES,BL2 CD40 inh
CNc1ccc(C(=O)OCC(=O)NC(=O)NC2CCCCC2)cc1[N+](=O)[O-],3
COc1ccc(C(=O)/C=C/C(=O)N(CC(=O)NC2CCCCC2)Cc2ccc(F)cc2)c(O)c1,38*
CN1CCN(c2ccc(NC(=O)N3CCc4ccccc43)cc2)CC1,73*
COc1ccc(S(=O)(=O)N(C)C[C@@H]2Oc3ccc(NC(=O)Nc4ccc(C(F)(F)F)cc4)cc3C(=O)N([C@@H](C)CO)C[C@@H]2C)cc1,77*[25 µM]
CC(C)(C)NCC(=Cc1ccccc1)C(=O)c1ccccc1,52*
COc1ccc(C(=O)CCN2CCc3cc(OC)c(OC)cc3C2)cc1,50*
CC=Cc1cc2c(c(=O)o1)C(=O)C(O)C(C)O2 (stereo not drawn),41*
Cc1ccc(OCCCCn2cnc3ccccc32)cc1,1
Cc1ccc(-c2ccccc2[C@H]2[C@@H](C#N)N(C(=O)Cc3cccnc3)[C@H]2CO)cc1,15[25 µM]
CCCC(=O)Nc1nc2ccc(OC)cc2s1,-59
CNC[C@H]1Oc2ccccc2C(=O)N(C)C[C@H]1C,-4
N#C/C(=C\c1ccc(O)c(O)c1)C(=O)NCCCc1ccccc1,1
N#C[C@H]1[C@@H](c2ccccc2)[C@@H](CO)N1C(=O)c1ccc2c(c1)OCO2,19[25 µM]
O=C(NCCN1CCCC1)c1cc2c(c(-c3cccc(C4=CCCC4)c3)n1)[C@@H](CCO)N(CC1CC1)C2,-17[25 µM]
O=C(Nc1ccc2c(c1)OCCO2)c1cc2ccccc2o1,33
Cc1c(C#N)c(N)nc(Cl)c1C#N,3
